Experimental data taken from the supplement of paper PMC4709259.
Structures can show the parent of a compound that is named as a salt. ± gives the standard deviation.

The compounds below were run on Jurkat (assay: cell count relative to DMSO control (fraction of control); higher = more cells (less growth inhibition)). Conditions: 48 h.
For `CNC[C@H](O)c1cccc(O)c1` [Phenylephrine] (concentration: 25 µM), the cell count was 0.873 ± 0.15.
`CCN(CC)CCNC(=O)c1cc(Cl)c(N)cc1OC` [Metoclopramide·HCl] (concentration: 25 µM) gave a cell count of 0.758 ± 0.16.
For `O=C(O)CCCc1ccccc1` [Sodium Phenylbutyrate] (concentration: 25 µM), the cell count was 1.05 ± 0.12.
`CC(C)(C)NC[C@H](O)COc1cccc2c1CCCC2=O` [Levobunolol·HCl] (concentration: 25 µM) showed a cell count of 1.11 ± 0.03.
`NCCCC[C@H](N[C@@H](CCc1ccccc1)C(=O)O)C(=O)N1CCC[C@H]1C(=O)O` [Lisinopril·2H2O] (concentration: 25 µM) showed a cell count of 0.884 ± 0.075.
With `Cc1cccc(C)c1NC(=O)C1CCCCN1C` (stereo unspecified) [Mepivacaine·HCl] (concentration: 25 µM) the cell count was 1.31 ± 0.14.
In the case of `CC1(C)O[C@@H]2C[C@H]3[C@@H]4CCC5=CC(=O)C=C[C@]5(C)[C@H]4[C@@H](O)C[C@]3(C)[C@]2(C(=O)CO)O1` [Desonide] (concentration: 25 µM), the cell count is reported as 0.857 ± 0.014.
For `Cc1ccc(-c2cc(C(F)(F)F)nn2-c2ccc(S(N)(=O)=O)cc2)cc1` [Celecoxib] (concentration: 25 µM), the cell count was 0.514 ± 0.11.
Compound `CC(=O)NCCCS(=O)(=O)O` [Acamprosate] (concentration: 25 µM) has a cell count of 0.933 ± 0.097.
`O=C(O)CCCCCCCC(=O)O` [Azelaic Acid] (concentration: 25 µM) showed a cell count of 0.477 ± 0.081.
For `Cn1nnc2c(C(N)=O)ncn2c1=O` [Temozolomide] (concentration: 25 µM), the cell count was 0.543 ± 0.12.
